The supplement of paper PMC10849652
About 7,900 targets were measured; listed, in parts, are those with a hit and a random draw of the rest. About 0.6% of all pairs of compound and target were hits. Values without a mark were called inactive.

Key:
Experiment in all cases: log2 fold change, soluble protein after heating vs DMSO (PISA); higher = thermal stabilisation; K562 cells, 10 uM, 30 min; active = over 0.2 and 3.5 SD of the protein, either way, in both replicates (recomputed)
[1] = compound: CC[C@@H]1C(=O)N(C)c2cnc(Nc3ccc(C(=O)NC4CCN(C)CC4)cc3OC)nc2N1C1CCCC1
How it was run: (§1)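 Aliquots of K562 cells (2×10^6 cells/mL) treated with 10 μM compound for 30 min were heated for 3 min over 48°C-58°C. After pooling and extraction in PBS with 0.5% NP-40 at 4°C, soluble protein from a 21,000xg, 90 min spin was quantified by TMTpro 16plex LC-MS/MS with channel sums equalised. Thermal stability is expressed against control samples, from duplicates, as a log2 fold change.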

[2] = compound: CC[C@@H]1C(=O)N(C)c2cnc(Nc3ccc(C(=O)N[C@H]4CC[C@H](N5CCN(CC6CC6)CC5)CC4)cc3OC)nc2N1C(C)C [volasertib]
How it was run: as §1

[3] = compound: CC[C@H](C)N1C=C(C2=C(C=C(C=C21)C3=CN=C(C=C3)N4CCNCC4)C(=O)NCC5=C(C=C(NC5=O)C)C)C
How it was run: as §1

[4] = compound: CC[C@H](C)[C@@H](C(=O)N[C@@H]([C@@H](C)O)C(=O)N[C@@H](CC(C)C)C(=O)[C@]1(CO1)C)NC(=O)[C@H]([C@@H](C)CC)N(C)C(=O)C [epoxomicin]
How it was run: as §1

[5] = compound: CCn1c(C(=O)N(C2CC2)C2CC2)cc2c3c(ncn3C)c(Nc3cc(C)n(C)n3)nc21
How it was run: as §1

[6] = compound: CCn1cc(-c2ccnc3[nH]c(-c4cccc(CN(C)C)c4)cc23)c(-c2ccc(NC(=O)N(C)C)cc2)n1
How it was run: as §1

[7] = compound: CN(C)CC(=O)Nc1ccc2[nH]c(=O)c3ccccc3c2c1
How it was run: as §1

[8] = compound: CN(CCOC1=CC=C(C=C1)C[C@H]2C(=O)NC(=O)S2)C3=CC=CC=N3 (racemic) [rosiglitazone]
How it was run: as §1

[9] = compound: CN1C2=C(C3=C1C(=O)N(N=C3)CC4=CC(=CC=C4)N)SC(=C2)S(=O)C
How it was run: as §1

[10] = compound: CN1CCC(CNc2ccc3ncc(-c4cccc(OC(F)(F)F)c4)n3n2)CC1
How it was run: as §1

UniProt Q12894, sequence (Q12894 whole entry, looked up): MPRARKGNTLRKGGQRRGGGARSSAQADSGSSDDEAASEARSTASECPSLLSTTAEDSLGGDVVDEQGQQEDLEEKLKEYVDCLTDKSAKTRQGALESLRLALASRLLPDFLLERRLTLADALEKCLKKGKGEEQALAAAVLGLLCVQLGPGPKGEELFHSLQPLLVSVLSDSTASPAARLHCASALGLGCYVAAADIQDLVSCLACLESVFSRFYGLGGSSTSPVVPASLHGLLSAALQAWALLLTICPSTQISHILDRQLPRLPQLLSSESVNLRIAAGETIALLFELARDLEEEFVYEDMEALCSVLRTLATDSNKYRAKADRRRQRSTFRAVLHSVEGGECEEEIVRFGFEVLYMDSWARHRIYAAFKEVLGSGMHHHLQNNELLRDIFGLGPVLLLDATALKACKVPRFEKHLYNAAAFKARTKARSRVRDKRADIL
UniProt P22087, sequence (P22087 whole entry, looked up): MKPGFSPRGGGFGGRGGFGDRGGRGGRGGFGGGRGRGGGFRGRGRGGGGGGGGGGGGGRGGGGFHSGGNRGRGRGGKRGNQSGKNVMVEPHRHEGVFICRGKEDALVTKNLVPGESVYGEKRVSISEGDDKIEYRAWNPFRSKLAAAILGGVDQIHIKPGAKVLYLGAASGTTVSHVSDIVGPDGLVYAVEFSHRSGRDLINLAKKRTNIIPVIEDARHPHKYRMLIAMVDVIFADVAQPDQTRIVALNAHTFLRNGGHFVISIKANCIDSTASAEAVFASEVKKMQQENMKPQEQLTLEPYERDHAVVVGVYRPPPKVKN
UniProt O14976, sequence (O14976 whole entry, looked up): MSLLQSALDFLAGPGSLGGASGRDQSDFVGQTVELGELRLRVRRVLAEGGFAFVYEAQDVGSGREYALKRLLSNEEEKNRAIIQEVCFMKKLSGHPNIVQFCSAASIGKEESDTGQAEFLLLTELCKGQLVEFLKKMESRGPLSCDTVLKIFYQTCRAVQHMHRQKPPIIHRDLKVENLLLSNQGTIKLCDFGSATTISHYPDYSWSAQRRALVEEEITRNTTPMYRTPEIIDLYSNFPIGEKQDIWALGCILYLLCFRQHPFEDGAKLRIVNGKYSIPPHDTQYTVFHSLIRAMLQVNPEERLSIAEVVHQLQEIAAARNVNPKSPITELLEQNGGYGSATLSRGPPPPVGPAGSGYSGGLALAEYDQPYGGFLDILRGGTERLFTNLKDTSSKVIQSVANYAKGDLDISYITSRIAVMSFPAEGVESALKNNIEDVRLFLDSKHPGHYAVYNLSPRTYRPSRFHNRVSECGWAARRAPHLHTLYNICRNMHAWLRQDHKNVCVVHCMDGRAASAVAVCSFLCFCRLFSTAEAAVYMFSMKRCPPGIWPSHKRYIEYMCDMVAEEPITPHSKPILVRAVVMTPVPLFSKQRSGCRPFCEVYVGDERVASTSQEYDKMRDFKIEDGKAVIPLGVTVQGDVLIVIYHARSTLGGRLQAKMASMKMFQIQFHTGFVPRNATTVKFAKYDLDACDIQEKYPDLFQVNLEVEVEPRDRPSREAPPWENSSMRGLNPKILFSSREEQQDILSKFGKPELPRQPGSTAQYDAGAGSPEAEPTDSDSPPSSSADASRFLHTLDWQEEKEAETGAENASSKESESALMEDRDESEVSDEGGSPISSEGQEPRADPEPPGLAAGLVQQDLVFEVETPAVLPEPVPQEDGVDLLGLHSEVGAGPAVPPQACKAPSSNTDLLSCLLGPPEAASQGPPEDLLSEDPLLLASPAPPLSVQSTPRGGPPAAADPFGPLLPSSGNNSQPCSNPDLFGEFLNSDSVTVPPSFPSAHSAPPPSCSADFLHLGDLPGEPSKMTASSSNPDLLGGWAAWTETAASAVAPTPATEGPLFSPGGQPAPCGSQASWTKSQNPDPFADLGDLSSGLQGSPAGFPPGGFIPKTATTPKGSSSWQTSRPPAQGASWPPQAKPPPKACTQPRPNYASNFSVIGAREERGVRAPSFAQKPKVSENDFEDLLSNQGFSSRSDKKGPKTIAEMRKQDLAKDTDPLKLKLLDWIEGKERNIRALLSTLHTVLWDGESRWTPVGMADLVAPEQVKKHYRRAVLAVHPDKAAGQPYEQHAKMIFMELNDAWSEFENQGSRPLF
UniProt Q10471, sequence (Q10471 whole entry, looked up): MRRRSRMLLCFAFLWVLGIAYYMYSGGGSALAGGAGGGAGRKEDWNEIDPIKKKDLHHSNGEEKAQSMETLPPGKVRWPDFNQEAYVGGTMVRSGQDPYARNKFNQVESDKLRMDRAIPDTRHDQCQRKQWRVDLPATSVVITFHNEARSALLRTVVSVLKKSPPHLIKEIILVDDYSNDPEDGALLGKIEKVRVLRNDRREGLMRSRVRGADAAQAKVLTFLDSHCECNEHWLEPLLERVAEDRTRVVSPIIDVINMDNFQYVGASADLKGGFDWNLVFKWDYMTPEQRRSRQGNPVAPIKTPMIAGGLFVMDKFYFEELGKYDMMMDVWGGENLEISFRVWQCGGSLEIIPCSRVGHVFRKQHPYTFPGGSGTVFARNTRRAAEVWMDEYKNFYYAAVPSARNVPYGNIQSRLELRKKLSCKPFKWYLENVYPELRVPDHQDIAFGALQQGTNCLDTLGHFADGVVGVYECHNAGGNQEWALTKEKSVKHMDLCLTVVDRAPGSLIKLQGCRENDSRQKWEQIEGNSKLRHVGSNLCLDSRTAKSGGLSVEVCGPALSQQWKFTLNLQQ
UniProt Q53T59, sequence (Q53T59 whole entry, looked up): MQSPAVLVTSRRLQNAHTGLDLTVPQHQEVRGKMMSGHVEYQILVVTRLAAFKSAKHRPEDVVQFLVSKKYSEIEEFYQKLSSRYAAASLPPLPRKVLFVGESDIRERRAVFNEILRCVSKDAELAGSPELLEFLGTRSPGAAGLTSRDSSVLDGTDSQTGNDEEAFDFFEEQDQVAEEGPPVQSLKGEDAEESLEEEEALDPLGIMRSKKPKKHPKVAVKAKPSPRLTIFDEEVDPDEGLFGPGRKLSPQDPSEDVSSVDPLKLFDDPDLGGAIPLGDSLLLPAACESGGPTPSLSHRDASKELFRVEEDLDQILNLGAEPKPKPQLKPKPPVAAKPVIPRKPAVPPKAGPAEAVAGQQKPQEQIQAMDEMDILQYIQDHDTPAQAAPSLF
UniProt P15976, sequence (P15976 whole entry, looked up): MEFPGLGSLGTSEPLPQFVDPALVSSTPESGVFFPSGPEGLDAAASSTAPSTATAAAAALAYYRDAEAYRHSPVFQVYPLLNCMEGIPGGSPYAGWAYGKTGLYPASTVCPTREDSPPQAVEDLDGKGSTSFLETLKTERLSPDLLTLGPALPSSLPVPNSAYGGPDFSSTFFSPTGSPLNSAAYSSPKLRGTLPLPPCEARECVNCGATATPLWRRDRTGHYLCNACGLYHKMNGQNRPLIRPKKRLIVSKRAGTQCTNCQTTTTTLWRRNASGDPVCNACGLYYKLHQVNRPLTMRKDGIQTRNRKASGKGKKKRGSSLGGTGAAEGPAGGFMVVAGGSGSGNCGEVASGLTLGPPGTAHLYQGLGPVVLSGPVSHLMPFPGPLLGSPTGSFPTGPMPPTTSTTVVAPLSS
UniProt Q13547, sequence (Q13547 whole entry, looked up): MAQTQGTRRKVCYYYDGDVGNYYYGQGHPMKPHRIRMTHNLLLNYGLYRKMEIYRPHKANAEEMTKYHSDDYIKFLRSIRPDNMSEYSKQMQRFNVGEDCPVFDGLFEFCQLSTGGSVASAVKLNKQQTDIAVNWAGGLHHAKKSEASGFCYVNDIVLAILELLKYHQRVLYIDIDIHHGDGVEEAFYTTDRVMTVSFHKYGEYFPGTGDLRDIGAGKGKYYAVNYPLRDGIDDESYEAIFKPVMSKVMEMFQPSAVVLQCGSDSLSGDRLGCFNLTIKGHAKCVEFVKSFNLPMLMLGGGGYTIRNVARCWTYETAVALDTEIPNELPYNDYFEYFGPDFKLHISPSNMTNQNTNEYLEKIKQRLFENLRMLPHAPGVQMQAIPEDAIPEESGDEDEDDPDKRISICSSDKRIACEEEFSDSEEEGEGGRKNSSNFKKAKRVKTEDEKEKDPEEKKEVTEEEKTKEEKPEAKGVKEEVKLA
UniProt Q9NZC3, sequence (Q9NZC3 whole entry, looked up): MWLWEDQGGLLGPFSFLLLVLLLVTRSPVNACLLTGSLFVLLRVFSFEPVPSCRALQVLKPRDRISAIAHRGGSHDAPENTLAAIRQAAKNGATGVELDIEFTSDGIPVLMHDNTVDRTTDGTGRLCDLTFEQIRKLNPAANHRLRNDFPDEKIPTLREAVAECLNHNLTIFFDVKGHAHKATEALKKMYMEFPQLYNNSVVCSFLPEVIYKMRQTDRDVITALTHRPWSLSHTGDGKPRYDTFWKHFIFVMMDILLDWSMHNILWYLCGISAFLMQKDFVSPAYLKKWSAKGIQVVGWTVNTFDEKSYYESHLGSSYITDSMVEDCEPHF
UniProt Q9UJY4, sequence (Q9UJY4 whole entry, looked up): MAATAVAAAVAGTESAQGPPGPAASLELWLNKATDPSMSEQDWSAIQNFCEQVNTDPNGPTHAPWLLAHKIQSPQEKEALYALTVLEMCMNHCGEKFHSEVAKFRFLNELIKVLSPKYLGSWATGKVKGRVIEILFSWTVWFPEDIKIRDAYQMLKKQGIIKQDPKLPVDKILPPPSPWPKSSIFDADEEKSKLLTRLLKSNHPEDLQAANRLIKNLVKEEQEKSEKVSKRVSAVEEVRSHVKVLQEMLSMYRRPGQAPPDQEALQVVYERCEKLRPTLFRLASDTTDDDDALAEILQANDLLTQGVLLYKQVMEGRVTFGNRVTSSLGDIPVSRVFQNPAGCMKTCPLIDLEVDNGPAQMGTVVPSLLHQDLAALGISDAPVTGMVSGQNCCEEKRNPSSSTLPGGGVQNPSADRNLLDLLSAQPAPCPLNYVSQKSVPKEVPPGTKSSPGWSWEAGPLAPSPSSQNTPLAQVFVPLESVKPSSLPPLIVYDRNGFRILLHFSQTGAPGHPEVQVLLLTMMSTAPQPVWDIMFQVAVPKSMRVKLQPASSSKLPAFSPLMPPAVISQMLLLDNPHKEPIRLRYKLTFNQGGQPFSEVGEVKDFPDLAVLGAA
UniProt P60520, sequence (P60520 whole entry, looked up): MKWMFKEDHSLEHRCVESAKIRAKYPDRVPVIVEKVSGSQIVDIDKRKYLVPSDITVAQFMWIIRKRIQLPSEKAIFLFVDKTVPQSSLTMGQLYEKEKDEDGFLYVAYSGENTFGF

Row | Target | log2 fold change [1] | log2 fold change [2] | log2 fold change [3] | log2 fold change [4] | log2 fold change [5] | log2 fold change [6] | log2 fold change [7] | log2 fold change [8] | log2 fold change [9] | log2 fold change [10]
1 | HEXB (UniProt P07686) | -0.426 (active) | -0.396 (active) | -0.013 | -0.006 | 0.031 | 0.019 | 0 | -0.008 | -0.047 | -0.563 (active)
2 | GATA1 (UniProt P15976) | 0.134 | 0.076 | -0.036 | 0.152 | -0.026 | 0.04 | -0.084 | -0.021 | 0.046 | 0.119
3 | GALNT2 (UniProt Q10471) | -0.082 | -0.377 (active) | 0.027 | -0.004 | 0.003 | -0.034 | -0.021 | 0.027 | -0.079 | -0.077
4 | GABARAPL2 (UniProt P60520) | -0.29 (active) | -0.182 | 0.041 | 0.027 | 0.007 | -0.049 | -0.017 | 0.099 | -0.07 | -0.099
5 | IDH3A (UniProt P50213) | -0.031 | -0.01 | 0.004 | 0.063 | 0 | -0.027 | 0 | 0.008 | -0.064 | 0.033
6 | GEMIN6 (UniProt Q8WXD5) | 0.109 | 0.148 | -0.052 | 0.093 | -0.017 | -0.019 | -0.039 | 0.071 | -0.087 | -0.048
7 | GBA2 (UniProt Q9HCG7) | 0 | 0.308 (active) | -0.082 | -0.062 | -0.075 |  | 0.027 | -0.07 | -0.085 | 
8 | FARS2 (UniProt O95363) | 0.01 | -0.172 | 0.109 | -0.034 | 0.036 | -0.052 | -0.036 | 0.086 | -0.002 | -0.319 (active)
9 | HNRNPH1 (UniProt P31943) | -0.124 | -0.583 (active) | 0.1 | 0.018 | -0.192 | -0.025 | 0.072 | 0.025 | 0.083 | -0.247
10 | GTF3C5 isoform 3 (UniProt Q9Y5Q8) | -0.188 | -0.157 | 0.213 | -0.011 | 0.029 | -0.034 | 0.078 | 0.017 | -0.025 | 0.03
11 | GGA2 (UniProt Q9UJY4) | 0.022 | 0.059 | 0.038 | -0.033 | 0.005 |  | -0.021 | 0.083 | -0.02 | 
12 | GNG5 (UniProt P63218) | 0.105 | 0.033 | -0.117 | 0.556 (active) | 0.059 | 0.004 | -0.07 | -0.045 | -0.014 | 0.144
13 | GDE1 (UniProt Q9NZC3) | 0.033 | 0.053 | -0.092 | -0.046 | 0.002 |  | -0.049 | -0.003 | -0.016 | 
14 | FBL (UniProt P22087) | 0.283 | 0.151 | -0.034 | -0.396 | -0.106 | 0.184 | -0.143 | -0.144 | 0.359 | 0.34
15 | GATD1 (UniProt Q8NB37) | -0.023 | -0.009 | -0.032 | 0.078 | 0.013 | -0.034 | -0.02 | 0.013 | 0.011 | -0.049
16 | HSPA8 (UniProt E9PN89) | 0.167 | 0.114 | -0.205 | -0.278 | -0.127 | 0.178 | -0.139 | 0.049 |  | -0.154
17 | FLNA (UniProt P21333) | -0.121 | -0.375 (active) | 0.078 | 0.063 | -0.074 | -0.004 | 0.029 | 0.019 | 0.052 | -0.12
18 | HDAC1 (UniProt Q13547) | -0.025 | -0.216 | 0.037 | -0.006 | -0.015 | 0.019 | 0.011 | -0.027 | 0.001 | -0.043

Row | Target | log2 fold change [1] | log2 fold change [2] | log2 fold change [3] | log2 fold change [4] | log2 fold change [5] | log2 fold change [6] | log2 fold change [7] | log2 fold change [8] | log2 fold change [9] | log2 fold change [10]
19 | GOLGB1 isoform 2 (UniProt Q14789) | 0.009 | -0.17 | -0.052 | -0.185 | 0.082 | 0.05 | -0.061 | 0.004 | 0.148 | -0.009
20 | FDFT1 (UniProt P37268) | -0.067 | -0.151 | -0.01 | 0.06 | -0.017 | -0.06 | 0.003 | -0.024 | -0.059 | 0.067
21 | GPX4 (UniProt P36969) | 0.019 | 0.016 | 0.012 | 0.021 | 0.001 | -0.025 | 0.009 | -0.012 | -0.061 | 0.067
22 | HS1BP3 (UniProt Q53T59) | -0.038 | -0.343 (active) | 0.073 | 0.056 | -0.043 |  | 0.012 | 0.07 | -0.041 | 
23 | GAK (UniProt O14976) | 0.673 | 1.35 | -0.401 | -0.046 | 0.096 | 0.11 | 0.382 |  | -0.038 | 0.95
24 | GPS2 (UniProt Q13227) | 0.151 | -0.072 | 0.082 | 0.016 | -0.011 |  | 0.068 | 0.027 |  | 
25 | IFRD2 isoform 2 (UniProt Q12894) | 0.084 | 0.045 | -0.261 | -0.02 | 0 | 0.029 | -0.319 | 0.225 | -0.023 | 0.196
26 | GSE1 (UniProt Q14687) |  |  | -0.003 |  |  |  | -0.117 | 0.151 | -0.004 | 
27 | FAT1 (UniProt Q14517) |  | 0.009 | -0.048 | -0.05 | 0.006 | -0.018 | 0.07 | 0.095 | -0.11 | 0.082
28 | FUNDC1 (UniProt Q8IVP5) |  | 0.078 |  |  |  |  |  | -0.13 |  | 
29 | FMR1 (UniProt Q06787) | -0.068 | -0.173 |  |  | 0.178 | 0.088 |  |  |  | 0.279
30 | GOLGA6B (UniProt A6NDN3) |  |  | -0.579 (active) | -0.061 | 0.07 | -0.185 | 0.327 | 0.084 |  | 0.067
31 | IFITM3 (UniProt Q01628) | -0.004 | 0.033 | 0.023 | -0.007 | -0.124 |  | 0.175 | -0.096 | -0.015 | 
32 | GREB1 (UniProt Q4ZG55) |  |  |  | -0.081 | -0.108 |  | -0.095 |  |  | 
33 | HNRNPUL1 (UniProt M0R247) | -0.072 | 0.16 | -0.101 |  | 0.121 |  |  |  | 0.21 | 
34 | HSPA2 (UniProt P54652) |  |  | -0.014 |  | -0.012 |  |  | 0.02 |  | 
35 | GBE1 (UniProt Q04446) | 0.042 | -0.61 (active) |  | 0.168 | 0.016 |  | 0.058 | -0.128 | 0.071 | 
36 | H3-3A (UniProt P84243) | -0.083 | -0.239 | 0.147 |  | -0.123 |  | -0.083 | 0.076 | 0.045 | 
